# In PubChem BioAssay:
# Active and inactive are the calls of the source.
# How the values were obtained:
# [1] = small molecules captured by biotinylated probe aFSTL3 – biochemical, small-molecule microarray, fluorescence 635/667, stem cell growth factor project, primary screen (AID 1064); conditions: higher = more signal;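 also: measures binding of the biotinylated anti-FSTL3 antibody to printed compounds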
# [2] = binders from COS7 lysate, DM2A8 probe, primary screen, torsin A project, cell lysate, small-molecule microarray, fluorescence 635/667 (AID 1065); conditions: higher = more signal, COS7 lysate expressing mutant human TOR1A
# [3] = small molecules captured by biotinylated probe aFGF2 – biochemical, small-molecule microarray, fluorescence 635/667, stem cell growth factor project, primary screen (AID 1067); conditions: higher = more signal;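 also: measures binding of biotinylated aFGF2 protein to printed compounds on slides; z-score merges feature fluorescence and signal-to-noise across triplicate slides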
# [4] = small molecules captured by biotinylated probe aFGF10 – biochemical, small-molecule microarray, fluorescence 635/667, stem cell growth factor project, primary screen (AID 1071); conditions: higher = more signal;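 also: score merges 667 nm spot intensity and signal to noise from triplicate slides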
# [5] = biological target: Neurogenic locus notch homolog protein 2 (Homo sapiens) (UniProt Q04721); assay: small molecules binding Notch2 protein – biochemical, small-molecule microarray, 635 nm fluorescence, stem cell growth factors, primary screen (AID 1073); conditions: higher = more signal
# [6] = biological target: Pro-neuregulin-1, membrane-bound isoform (Homo sapiens) (UniProt Q02297); assay: small molecules binding neuregulin-1 protein – biochemical, small-molecule microarray, fluorescence 635/667, psychiatric disease protein project, primary screen (AID 1075); conditions: NRG1 binding, 635 nm fluorescence, higher = more signal;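 also: score combines 667 nm spot fluorescence with signal to noise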
# [7] = test system: Neuregulin-1 EGF-like domain; assay: small molecules binding NRG1 EGF domain – biochemical, small-molecule microarray, 635 nm fluorescence, primary screen (AID 1081); conditions: higher = more signal;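 also: binding of the protein to compounds printed on small-molecule microarray slides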
# [8] = FRG1 expression reporter modulators in myotubes – cell-based, C2C12 myotubes, firefly/Renilla luciferase, luminescence, FRG1 inhibition for FSHD, primary screen (AID 1084); conditions: FRG1 promoter luciferase, higher = more signal, called active from +8 up or from −8 down
# [9] = small molecules captured by biotinylated probe aFST – biochemical, small-molecule microarray, fluorescence 635/667, stem cell growth factor project, primary screen (AID 1086); conditions: higher = more signal;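 also: score merges 667 nm fluorescence with signal-to-noise of each printed compound spot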
# [10] = binders of probe aHhip on microarray, primary screen, stem cell growth factor project, biochemical, small-molecule microarray, fluorescence 635/667 (AID 1087); conditions: higher = more signal;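 also: score merges spot fluorescence at 667nm with spot signal to noise ratio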
# [11] = test system: PRMT1 (protein arginine N-methyltransferase 1); assay: small molecules binding arginine methyltransferase PRMT1 – biochemical, small-molecule microarray, 635 nm fluorescence, primary screen (AID 1088); conditions: higher = more signal;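 also: binding of Prmt1 protein to compounds spotted on small-molecule microarray slides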
# [12] = growth effects on S. cerevisiae YJM789 – YJM789 clinical isolate, OD600, 24 h, basal, primary screen (AID 1089); conditions: higher = more signal, called active from +8 up or from −8 down;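 also: growth of clinical yeast isolate S. cerevisiae YJM 789 seeded 1000 cells per well; test concentration not given here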
# [13] = S. pombe growth modifiers, basal conditions – strain 972, OD600, 24 h, no modulator, primary screen (AID 1090);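 also: basal condition with compound alone and no growth modifier present; test concentration not given here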; conditions: S. pombe 972 growth, higher = more signal, called active from +8 up or from −8 down
# [14] = budding yeast growth modifiers under rapamycin – strain BY4716, OD600, 96 h, primary screen (AID 1091); also: test concentration not given here; conditions: S. cerevisiae BY4716 + rapamycin, higher = more signal, called active from +8 up or from −8 down
# [15] = biological target: Torsin-1A-interacting protein 2 (Homo sapiens) (UniProt Q8NFQ8); assay: small molecules binding lysate-expressed LULL1 – cell lysate, human LULL1 lysate, 635/667 nm fluorescence, primary screen (AID 1092); conditions: small-molecule microarray, hLULL1 lysate binding, 635 nm fluorescence; higher = more signal;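 also: probe is lysate of COS7 cells overexpressing human LULL1; score merges per-feature 667 nm fluorescence with signal-to-noise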
# [16] = optical density change of DRC41 E. coli – strain DRC41, OD650, 24 h, E. coli filamentation project, primary screen (AID 1093);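 also: MC1000 strain lacking acrAB efflux and sulA so SOS filamentation is blocked; test concentration not given here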; conditions: E. coli DRC41 growth, higher = more signal, called active from +8 up or from −8 down
# [17] = probe aLefty2 binding to arrayed compounds – biochemical, biotinylated probe, 635/667 nm fluorescence, primary screen (AID 1094); conditions: small-molecule microarray, higher = more signal;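 also: score merges spot fluorescence near 667 nm with spot signal-to-noise ratio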
# [18] = test system: Noggin (protein binding on small-molecule microarray); assay: small molecules binding Noggin protein – biochemical, 635/667 nm fluorescence, primary screen (AID 1095); conditions: 635 nm fluorescence, higher = more signal;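 also: score merges 667 nm feature fluorescence with signal to noise over triplicate slides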
# [19] = biological target: Neurogenic locus notch homolog protein 3 (Homo sapiens) (UniProt Q9UM47); assay: small molecules binding NOTCH3 protein – biochemical, 635/667 nm fluorescence, primary screen (AID 1096); conditions: small-molecule microarray, 635 nm fluorescence, higher = more signal
# [20] = probe aEGFR binding to arrayed compounds – biochemical, biotinylated probe, 635/667 nm fluorescence, primary screen (AID 1097); conditions: small-molecule microarray, higher = more signal;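 also: probe is a biotinylated anti-EGFR antibody binding compounds printed on slides; score combines fluorescence near 667 nm and signal to noise of each spot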
# Sequence of Neurogenic locus notch homolog protein 3 (Homo sapiens) (Q9UM47 whole entry, looked up): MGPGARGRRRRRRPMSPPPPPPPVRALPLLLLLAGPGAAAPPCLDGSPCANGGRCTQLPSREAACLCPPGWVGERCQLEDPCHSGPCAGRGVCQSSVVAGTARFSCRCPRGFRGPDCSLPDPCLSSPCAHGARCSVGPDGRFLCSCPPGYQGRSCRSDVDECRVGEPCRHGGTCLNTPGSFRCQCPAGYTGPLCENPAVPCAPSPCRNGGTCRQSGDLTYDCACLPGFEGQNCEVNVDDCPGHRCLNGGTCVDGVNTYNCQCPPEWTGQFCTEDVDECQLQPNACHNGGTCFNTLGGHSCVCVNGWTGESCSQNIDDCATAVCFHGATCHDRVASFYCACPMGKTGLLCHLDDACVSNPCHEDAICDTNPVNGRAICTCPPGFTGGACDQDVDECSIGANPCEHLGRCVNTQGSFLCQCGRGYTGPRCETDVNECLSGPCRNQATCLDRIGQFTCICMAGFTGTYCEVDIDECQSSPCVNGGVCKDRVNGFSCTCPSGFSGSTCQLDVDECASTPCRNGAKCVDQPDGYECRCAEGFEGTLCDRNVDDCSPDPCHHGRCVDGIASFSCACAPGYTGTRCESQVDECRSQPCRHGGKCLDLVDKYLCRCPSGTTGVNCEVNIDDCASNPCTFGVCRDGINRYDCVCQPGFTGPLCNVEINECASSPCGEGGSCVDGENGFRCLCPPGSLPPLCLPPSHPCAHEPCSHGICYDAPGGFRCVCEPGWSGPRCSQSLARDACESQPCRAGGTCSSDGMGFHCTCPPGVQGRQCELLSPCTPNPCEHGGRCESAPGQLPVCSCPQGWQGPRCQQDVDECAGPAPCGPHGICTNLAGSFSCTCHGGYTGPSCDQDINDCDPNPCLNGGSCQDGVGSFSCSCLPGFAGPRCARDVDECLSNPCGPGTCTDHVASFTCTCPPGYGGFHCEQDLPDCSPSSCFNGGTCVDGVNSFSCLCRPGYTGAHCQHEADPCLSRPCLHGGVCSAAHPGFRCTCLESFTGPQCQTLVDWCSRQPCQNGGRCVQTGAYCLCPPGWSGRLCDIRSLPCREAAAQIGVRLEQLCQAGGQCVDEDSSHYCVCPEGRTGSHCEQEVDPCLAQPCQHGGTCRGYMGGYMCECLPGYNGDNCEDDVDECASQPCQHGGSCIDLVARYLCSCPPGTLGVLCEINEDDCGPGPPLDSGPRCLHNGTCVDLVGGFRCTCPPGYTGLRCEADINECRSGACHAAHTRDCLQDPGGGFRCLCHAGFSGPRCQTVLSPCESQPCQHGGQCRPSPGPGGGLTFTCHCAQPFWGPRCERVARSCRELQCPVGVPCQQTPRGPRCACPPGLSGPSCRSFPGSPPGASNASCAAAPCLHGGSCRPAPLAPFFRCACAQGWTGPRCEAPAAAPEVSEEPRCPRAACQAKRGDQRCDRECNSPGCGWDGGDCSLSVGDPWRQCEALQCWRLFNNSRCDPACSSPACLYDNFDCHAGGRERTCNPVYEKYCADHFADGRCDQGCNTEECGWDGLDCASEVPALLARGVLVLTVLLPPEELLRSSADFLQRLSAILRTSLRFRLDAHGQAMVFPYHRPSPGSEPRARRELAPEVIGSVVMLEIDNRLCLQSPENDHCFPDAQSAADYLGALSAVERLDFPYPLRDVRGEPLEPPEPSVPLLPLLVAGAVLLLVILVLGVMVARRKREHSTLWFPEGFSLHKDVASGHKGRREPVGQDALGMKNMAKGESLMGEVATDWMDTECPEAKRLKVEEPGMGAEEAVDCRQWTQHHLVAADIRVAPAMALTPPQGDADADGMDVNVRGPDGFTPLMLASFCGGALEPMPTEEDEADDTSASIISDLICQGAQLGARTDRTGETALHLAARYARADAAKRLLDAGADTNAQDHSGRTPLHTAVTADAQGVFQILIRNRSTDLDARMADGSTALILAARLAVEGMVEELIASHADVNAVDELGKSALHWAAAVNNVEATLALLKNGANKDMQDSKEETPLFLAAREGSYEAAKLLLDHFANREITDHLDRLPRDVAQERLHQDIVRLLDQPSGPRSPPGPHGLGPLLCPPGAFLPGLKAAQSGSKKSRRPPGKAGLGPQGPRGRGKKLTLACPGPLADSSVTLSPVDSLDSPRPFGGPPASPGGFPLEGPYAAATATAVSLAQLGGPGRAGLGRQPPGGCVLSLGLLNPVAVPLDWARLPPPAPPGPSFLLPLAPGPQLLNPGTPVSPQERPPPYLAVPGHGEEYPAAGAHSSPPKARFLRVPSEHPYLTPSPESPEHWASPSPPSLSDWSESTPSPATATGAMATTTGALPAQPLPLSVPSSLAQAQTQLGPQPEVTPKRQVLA
# Sequence of Torsin-1A-interacting protein 2 (Homo sapiens) (Q8NFQ8 whole entry, looked up): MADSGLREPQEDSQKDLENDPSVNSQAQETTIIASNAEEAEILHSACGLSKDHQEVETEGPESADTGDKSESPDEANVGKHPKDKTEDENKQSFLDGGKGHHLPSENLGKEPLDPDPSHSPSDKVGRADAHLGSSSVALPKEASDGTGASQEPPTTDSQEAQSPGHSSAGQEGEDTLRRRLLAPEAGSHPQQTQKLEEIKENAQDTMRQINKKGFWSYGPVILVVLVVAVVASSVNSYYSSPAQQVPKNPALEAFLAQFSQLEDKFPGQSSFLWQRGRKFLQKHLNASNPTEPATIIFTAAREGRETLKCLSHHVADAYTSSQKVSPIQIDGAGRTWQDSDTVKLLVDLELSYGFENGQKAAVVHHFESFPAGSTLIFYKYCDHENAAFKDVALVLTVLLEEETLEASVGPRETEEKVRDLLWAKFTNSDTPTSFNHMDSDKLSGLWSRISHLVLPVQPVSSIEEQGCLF
# Sequence of Pro-neuregulin-1, membrane-bound isoform (Homo sapiens) (Q02297 whole entry, looked up, the tested form may be a part, canonical isoform): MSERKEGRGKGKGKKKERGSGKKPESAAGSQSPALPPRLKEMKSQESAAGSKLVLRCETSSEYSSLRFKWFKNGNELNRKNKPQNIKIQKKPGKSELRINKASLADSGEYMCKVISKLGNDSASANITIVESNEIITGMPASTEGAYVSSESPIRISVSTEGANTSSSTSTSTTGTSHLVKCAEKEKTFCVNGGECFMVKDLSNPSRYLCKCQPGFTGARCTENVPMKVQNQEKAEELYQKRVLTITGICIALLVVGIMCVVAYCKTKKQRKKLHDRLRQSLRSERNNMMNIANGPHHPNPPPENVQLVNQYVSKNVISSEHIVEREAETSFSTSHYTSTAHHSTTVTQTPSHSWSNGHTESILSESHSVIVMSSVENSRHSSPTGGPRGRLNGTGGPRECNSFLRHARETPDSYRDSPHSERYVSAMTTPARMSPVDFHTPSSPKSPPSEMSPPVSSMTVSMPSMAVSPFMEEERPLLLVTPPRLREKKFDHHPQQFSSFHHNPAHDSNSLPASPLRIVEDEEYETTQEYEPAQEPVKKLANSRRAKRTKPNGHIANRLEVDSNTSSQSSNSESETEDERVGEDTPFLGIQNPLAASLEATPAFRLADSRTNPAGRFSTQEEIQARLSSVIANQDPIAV
Compound,composite z-score [1],composite z-score [2],composite z-score [3],composite z-score [4],composite z-score [5],composite z-score [6],composite z-score [7],z-score [8],composite z-score [9],composite z-score [10],composite z-score [11],z-score [12],z-score [13],z-score [14],composite z-score [15],z-score [16],composite z-score [17],composite z-score [18],composite z-score [19],composite z-score [20]
COCCOC(=O)N1C(=O)[C@@]2(c3cc(C#CC4=CCCCC4)ccc31)[C@H](C(=O)Nc1nc3ccccc3s1)[C@H]1C(=O)O[C@H](c3ccccc3)[C@H](c3ccccc3)N1[C@@H]2c1ccc(OCCO)cc1,-0.152,0.471,-0.0009,0.427,1.12,0.342,0.899,2.19 (inactive),0.146,-0.0994,1.58,2.47 (inactive),1.97 (inactive),2.07 (inactive),1.82,0.373 (inactive),-0.119,1.23,1.14,-0.0238
CCCCC(O)C1C=CC2C(=O)N(c3ccccc3)C(=O)C2N1Nc1ccccc1F (stereo not given),1.12,0.0488,0.256,0.516,0.829,1.15,1.2,0.221 (inactive),1.75,0.953,1.11,-0.0377 (inactive),-0.579 (inactive),1.03 (inactive),2.99,-0.825 (inactive),0.648,-0.0787,0.818,0.159
COc1ccc(C(=O)Nc2cccc(CN3C(=O)[C@]4(O[C@H](CCO)[C@@H]([Si](C)(C)c5ccc(OC)cc5)[C@@H]4C)c4ccccc43)c2)cc1,-0.442,0.193,-0.102,0.285,0.484,0.621,1.09,-3.19 (inactive),0.439,-0.179,1.56,0.412 (inactive),-14.9 (active),0.251 (inactive),1.83,1.03 (inactive),-0.164,0.822,1,-0.0675
CC(=O)NCCCC[C@@H]1NC(=O)[C@@H]2C[C@H](C(=O)NCCCCCCNC(=O)CS)[C@H](c3cccc(OCCO)c3)N2C1=O,0.0659,0.311,-0.0212,0.283,0.149,0.632,1.24,0.743 (inactive),0.414,-0.299,1.55,-0.531 (inactive),-0.507 (inactive),-0.0963 (inactive),2.03,-0.329 (inactive),0.498,0.452,0.249,-0.112
C=CCN1C(=O)[C@]2(O[C@H](CCO)[C@@H]([Si](C)(C)c3ccc(OC)cc3)[C@@H]2C)c2cc(N3CCCCC3=O)ccc21,-0.5,0.897,-0.0291,0.428,1.15,1.42,1.24,-3.81 (inactive),0.645,-0.13,1.54,-0.242 (inactive),0.413 (inactive),2.23 (inactive),2.37,1.27 (inactive),-0.106,1.06,1.14,0.048
O=C1O[C@@H](c2ccccc2)[C@@H](c2ccccc2)N2[C@@H](c3ccc(OCCO)cc3)[C@]3(C(=O)Nc4ccccc43)[C@@H](C(=O)NC[C@H](O)c3ccccc3)[C@H]12,-0.0164,0.0007,-0.019,-0.0455,1.27,1.24,1.26,-2.2 (inactive),0.322,-0.145,1.35,1.63 (inactive),1.59 (inactive),4.14 (inactive),2.44,-0.46 (inactive),0.161,0.457,0.488,0.174
COc1ccc(CCN2C(=O)[C@@]3(c4ccc([N+](=O)[O-])cc4)CC(=O)N(C4CCCCC4)[C@@H]3c3ccc(CO)cc32)cc1,-0.126,0.0269,-0.148,-0.0632,-0.0731,0.0125,1.46,0.912 (inactive),-0.135,-0.0994,1.09,-1.82 (inactive),0.701 (inactive),-1.83 (inactive),0.479,0.483 (inactive),-0.0246,0.792,0.441,-0.1
O=C1NC(=O)C2C1C=CC(C(O)c1ccccc1)N2Nc1ccc(Cl)cc1Cl (stereo not given),-0.324,0.299,0.162,0.803,1.54,1.37,1.15,-1.44 (inactive),1.32,-0.156,1.56,-25.6 (active),-4.35 (inactive),-1.48 (inactive),3.74,-1.8 (inactive),0.0847,0.385,1.12,0.063
COc1ccc([C@H]2OC[C@@H]3CC4(CC=CC4)C(=O)N32)cc1,0.0596,-0.407,-0.129,0.479,-0.321,-0.105,1,1.43 (inactive),-0.0135,-0.236,1.08,-0.205 (inactive),0.0197 (inactive),-0.451 (inactive),1.24,-0.472 (inactive),-0.0171,1.08,0.527,0.0376
[N-]=[N+]=Nc1ccccc1[C@H]1OC(c2ccc(OCCCO)cc2)=N[C@@]1(Cc1ccccc1)C(=O)O,0.0481,0.466,0.0363,0.641,1.05,1.69,1.3,1.02 (inactive),0.693,-0.374,1.3,0.206 (inactive),-0.329 (inactive),-1.06 (inactive),3.3,0.355 (inactive),-0.0152,0.875,1.11,-0.0351
COC(=O)[C@@]1(Cc2ccccc2)[C@H]2c3cc(C(=O)N4CCCC4)n(CC4CC4)c3C[C@H]2CN1C(=O)c1ccccc1,0.963,0.365,0.424,0.703,1.6,1.64,1.14,0.692 (inactive),2.15,0.337,1.21,0.0645 (inactive),0.513 (inactive),0.667 (inactive),3.32,-0.887 (inactive),0.508,0.294,1.05,0.776
